# According to PubChem BioAssay AID2639 (National Center for Advancing Translational Sciences (NCATS), 2010):
# Calls of active or inactive are those of the source. Calls follow the shape of the full dose curve.
# Assay: Platelet Aggregation Secondary Assay for Inhibitors of Platelet Integrin alphallb-beta3
# Details: platelet-rich plasma, ADP-induced aggregation, absorbance 563 nm
# Description: NIH Molecular Libraries Probe Production Network [MLPCN] NIH Chemical Genomics Center [NCGC] MLPCN Grant: 1 R03 MH083257-01 Assay Provider: Barry Coller, Rockefeller University NCGC Assay Overview: The alphaIIbbeta3 receptor plays a vital role in hemostasis and thrombosis, where receptor deficiency causes the hemorrhagic disorder, Glanzmann thrombasthenia, and uncontrolled receptor activation causes thrombosis and blood vessel occlusion. Small molecule inhibitors of alphaIIbbeta3, tirofiban and eptifibatide, have undesirable side effects thought to arise from conformational changes in alphaIIbbeta3. These changes transiently activate the receptor to cause spontaneous platelet aggregation and thrombus formation. […] This secondary assay measures platelet aggregation (Blue et al., 2008). Platelets are induced to aggregate and aggregation is tracked by the change in absorbance over time. Inhibitors of alphaIIbbeta3 block platelet aggregation and decrease the rate of change in absorbance.
# NCGC Assay Protocol Summary: Untreated 96-well polystyrene plates (Nunc, Rochester, NY) were blocked for at least 1 hour with HBMT (138 mM NaCl, 12 mM NaHCO3, 10 mM HEPES, 2.7 mM KCl, 0.4 mM NaH2PO4, 0.1% glucose, 0.35% BSA, pH 7.4). Compounds (33 uL in HBMT) and citrated platelet-rich plasma (67 uL) were added to the wells. After plates equilibrated at 37 C in the plate reader (SpectraMax; Molecular Devices, Sunnyvale, CA) for 10 minutes, aggregation was initiated by adding ADP (5 uM final concentration; Chrono-Log Corp, Havertown, PA). Absorbance (Abs) was measured at 563 nm every 10 seconds with 3 seconds of shaking between determinations for 8 minutes. Reference Blue R, Murcia M, Karan C, Jirouskova M, and Coller BS. Application of high-throughput screening to identify a novel alphaIIb-specific small- molecule inhibitor of alphaIIbbeta3-mediated platelet interaction with fibrinogen. Blood. 2008, 111(3):1248-56
Compound,Potency,outcome
Nc1ncc(-c2cccc(-c3nn4c(=O)cc(N5CCNCC5)nc4s3)c2)cn1,10.1 µM (active),
NC(=O)c1ccc(-c2cccc(-c3nn4c(=O)cc(N5CCNCC5)nc4s3)c2)cc1,1.6 µM (active),
CCc1nn2c(=O)cc(-c3ccncc3)nc2s1,,inactive
Nc1ccc(-c2cccc(-c3nn4c(=O)cc(N5CCNCC5)nc4s3)c2)cc1,1.9 µM (active),
CCc1nn2c(=O)cc(NC3CNC3)nc2s1,,inactive
NCCC(=O)Nc1cccc(-c2nn3c(=O)cc(N4CCNCC4)nc3s2)c1,1.6 µM (active),
O=c1cc(N2CCNCC2)nc2sc(-c3cccc(-c4ccncc4)c3)nn12,8 µM (active),
O=c1cc(N2CCNCC2)nc2sc(Cc3ccccc3)nn12,13.9 µM (active),
C[C@@H](N)C(=O)Nc1cccc(-c2nn3c(=O)cc(N4CCNCC4)nc3s2)c1,5.9 µM (active),
NCC(=O)Nc1cccc(-c2nn3c(=O)cc(N4CCNCC4)nc3s2)c1,0.163 µM (active),
O=C(O)c1ccc(-c2cccc(-c3nn4c(=O)cc(N5CCNCC5)nc4s3)c2)cc1,11.4 µM (active),
CC(C)(C)c1nn2c(=O)cc(N3CCNCC3)nc2s1,,inactive
O=C(Nc1cccc(-c2nn3c(=O)cc(N4CCNCC4)nc3s2)c1)c1ccncc1,1.5 µM (active),
O=C(O)CNc1cccc(-c2nn3c(=O)cc(N4CCNCC4)nc3s2)c1,12.7 µM (active),
O=C(O)c1ccc(-c2nn3c(=O)cc(N4CCNCC4)nc3s2)cc1,5.4 µM (active),
O=c1cc(N2CCNCC2)nc2sc(-c3cccc(-c4ccnc(F)c4)c3)nn12,8.4 µM (active),
Cc1noc(C)c1-c1cccc(-c2nn3c(=O)cc(N4CCNCC4)nc3s2)c1,,inactive
COCc1nn2c(=O)cc(N3CCNCC3)nc2s1,,inactive
CNCC(=O)Nc1cccc(-c2nn3c(=O)cc(N4CCNCC4)nc3s2)c1,,inactive
O=C(Nc1cccc(-c2nn3c(=O)cc(N4CCNCC4)nc3s2)c1)c1ccon1,,inactive
O=c1cc(N2CCNCC2)nc2sc(-c3ccncc3)nn12,3.1 µM (active),
C[C@H](N)C(=O)Nc1cccc(-c2nn3c(=O)cc(N4CCNCC4)nc3s2)c1,0.916 µM (active),
O=C(O)c1cc(-c2cccc(-c3nn4c(=O)cc(N5CCNCC5)nc4s3)c2)cs1,,inactive
CCc1nn2c(=O)cc(N3C(C)CNCC3C)nc2s1 (stereo unspecified),,inactive
O=C(O)c1cccc(-c2cccc(-c3nn4c(=O)cc(N5CCNCC5)nc4s3)c2)c1,,inactive
O=C(Nc1cccc(-c2nn3c(=O)cc(N4CCNCC4)nc3s2)c1)C1CCNCC1,8.6 µM (active),
